Laboratory results: PubChem BioAssay (NCATS)
Results filed as inconclusive are left out. Active and inactive are the calls of the source. Calls follow the shape of the dose curve; as a rule, active = well fitted curve in the direction sought with a large enough effect; inconclusive = small, poorly fitted or top-dose-only effect, or another doubt; inactive = no such curve, though single readings can be large; an effect the other way counts as inactive or inconclusive.

Experiments:
[1] = biological target: Glutathione peroxidase 1 (Homo sapiens) (UniProt P07203); experiment: Primary qHTS Assay for Inhibitors of Recombinant Selenoprotein Glutathione Peroxidase 1 (GPX1) (AID 1845191); also: nearly all actives have a fitted effect of over 65% in size; as to activity, negative = inhibition: % is scaled to controls: 0 for no effect and ±100 for the full control effect
Procedure, shortened: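 GR-coupled assay: compounds preincubated 30 min at room temperature with GPX1, then reaction started with CHP; final 10 nM GPX1, 1 mM GSH, 0.5 mM CHP, 0.5 mM NADPH, 100 nM GR, 0.01% BSA, pH 7.5 Tris buffer. NADPH fluorescence (340/450 nm) read at 0 and 15 min.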

[2] = biological target: Phospholipid hydroperoxide glutathione peroxidase GPX4 (Homo sapiens) (UniProt P36969); experiment: Primary qHTS Assay for Inhibitors of Recombinant Selenoprotein Glutathione Peroxidase 4 (GPX4) (AID 1845192); also: nearly all actives have a fitted effect of over 65% in size
Procedure, shortened: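 GR-coupled assay: recombinant GPX4 preincubated 30 min with compound at room temperature; final 200 nM GPX4, 1 mM GSH, 0.5 mM cumene hydroperoxide, 0.5 mM NADPH, 100 nM GR, 0.01% BSA, pH 7.5 Tris. NADPH fluorescence (340/450 nm) read at 0 and 15 min.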

[3] = biological target: Luciferin 4-monooxygenase (Photinus pyralis) (UniProt P08659); experiment: Primary firefly luciferase (FLuc) qHTS assay for identification of artifact compounds. (AID 1845220); also: nearly all actives have a fitted effect of over 60% in size
Procedure, shortened: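 D-luciferin and ATP (10 uM each, final) in Tris acetate buffer pH 7.6 were incubated with compounds for 15 min at room temperature. The reaction was started with 10 nM Photinus pyralis luciferase and luminescence read after 5 min. Percent inhibition was fitted to a 4-parameter Hill equation.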

[4] = Primary fluorescence-based thiol-reactive (MSTI) qHTS assay for identification of artifact compounds. (AID 1845221); also: nearly all actives have a fitted effect of over 65% in size; also: potency is read from the fitted curve at half-maximal effect;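 as to activity change, negative = thiol reactive: series mostly up to about 54 µM; thiol-reactive compounds lower the probe fluorescence signal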
Procedure, shortened: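 Reactivity toward the thiol probe MSTI (4 uM) is scored by fluorescence at Ex/Em 525/598 nm after 1 h at room temperature. Acetyl-MSTI and MSTI define the activity scale.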

[5] = test system: Nanoluciferase (engineered Oplophorus gracilirostris luciferase); experiment: Primary Nanoluciferase (NLuc) qHTS assay for identification of artifact compounds. (AID 1845222); also: potency is read from the fitted curve at half-maximal effect;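 as to activity, negative = inhibition: series mostly up to about 54 µM; 0% = DMSO and -100% = no enzyme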
Procedure, shortened: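 Diluted conditioned medium from NLuc-expressing S16 cells treated with compounds for 15 min at room temperature, then Nano-Glo substrate added; luminescence read after 5 min. Percent inhibition versus no-enzyme and DMSO controls fitted to 4-parameter Hill equation.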

[6] = Primary redox qHTS assay for identification of artifact compounds. (AID 1845223);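 also: 0% = DMSO and 100% = reference compound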
Procedure, shortened: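 Amplex Red (25 uM) and HRP (250 mU/mL) in HBSS, with compounds for 15 min, then 250 uM DTT for 30 min, room temperature, dark. Fluorescence 525/598 nm read; normalized to DMSO and 10 uM DA3003; Hill fit.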

Chain of Glutathione peroxidase 1 (Homo sapiens) (P07203 whole entry, looked up): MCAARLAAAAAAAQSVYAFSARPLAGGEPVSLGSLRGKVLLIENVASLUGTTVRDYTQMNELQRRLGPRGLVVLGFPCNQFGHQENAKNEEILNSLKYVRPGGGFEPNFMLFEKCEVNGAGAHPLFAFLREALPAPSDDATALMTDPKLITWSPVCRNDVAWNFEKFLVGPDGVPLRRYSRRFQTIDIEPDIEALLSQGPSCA
Chain of Phospholipid hydroperoxide glutathione peroxidase GPX4 (Homo sapiens) (P36969 whole entry, looked up): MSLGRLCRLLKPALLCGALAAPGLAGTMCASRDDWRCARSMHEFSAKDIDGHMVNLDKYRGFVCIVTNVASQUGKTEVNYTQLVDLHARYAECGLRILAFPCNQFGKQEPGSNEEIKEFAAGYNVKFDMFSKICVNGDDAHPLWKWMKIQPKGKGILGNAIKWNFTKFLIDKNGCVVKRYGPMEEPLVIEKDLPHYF

CC1(C)CCCC2(C)C1C(=O)C=C(C(=O)O)C2(O)C(=O)O (stereo not drawn)
inactive: Potency [1] | Potency [2] | Potency [3] | Potency [5]
active: Potency [4] 9.47 µM

CCc1cc(C(N)=O)ccc1-n1nc(C(C)C)c2c(-n3cnc(-c4cnn(C)c4)c3)ccnc21
inactive: Potency [1] | Potency [2] | Potency [3] | Potency [4] | Potency [5]

Fc1ccc(N2CCN(CCC3OCCc4ccccc43)CC2)cc1 (stereo not drawn)
inactive: Potency [1] | Potency [2] | Potency [3] | Potency [4] | Potency [5]

C/C(=C/C=C\C=C\Cc1cnco1)[C@@H](O)C(C)(C)C(N)=O
inactive: Potency [1] | Potency [2] | Potency [3] | Potency [4] | Potency [5]

COC(=O)C1=COC(O[C@@H]2O[C@H](CO[C@@H]3O[C@H](COC(=O)/C=C\c4ccc(O)cc4)[C@@H](O)[C@H](O)[C@H]3O)[C@@H](O)[C@H](O)[C@H]2O)C2C(CO)=CCC12 (stereo partly drawn)
inactive: Potency [1] | Potency [2] | Potency [3] | Potency [4] | Potency [5]

C[C@@H]1O[C@@H](O[C@H]2[C@H](OC(=O)[C@]34CCC(C)(C)C[C@H]3C3=CCC5[C@@]6(C)C[C@H](O)[C@H](O[C@@H]7O[C@H](C(=O)O)[C@@H](O)[C@H](O)[C@H]7O)[C@@](C)(CO)C6[C@H](O)C[C@@]5(C)[C@]3(C)C[C@H]4O)O[C@@H](CO)[C@@H]2O)[C@H](O)[C@H](O)[C@H]1O[C@@H]1OC[C@@H](O)[C@H](O[C@H]2OC[C@](O)(CO)[C@H]2O)[C@H]1O (stereo partly drawn)
inactive: outcome [1] inactive [at 9.52 µM] | outcome [2] inactive [at 9.73 µM] | outcome [3] inactive [at 11.6 µM] | activity change, negative = thiol reactive [4] 391% [at 11.5 µM] | activity, negative = inhibition [5] 1.66% [at 11.6 µM]

COc1ccc(NC(=O)c2ccc(-c3ccc(-c4nnc(C)o4)cc3C)cc2)cc1N1CCN(C)CC1
active: Potency [5] 1.51 µM
inactive: Potency [1] | Potency [2] | Potency [3] | Potency [4]

O=C1COC2(CCN(S(=O)(=O)c3ccc(-c4ccc5cccnc5c4)cc3)CC2)CN1C1CC1
inactive: Potency [1] | Potency [2] | Potency [3] | Potency [4] | Potency [5]

CCc1cccc(CC)c1-n1c(C=C(C)C)c(C(=O)N2CCNCC2)cc(-c2nc(-c3ccc(C(F)(F)F)cc3)cs2)c1=O
inactive: Potency [1] | Potency [2] | Potency [3] | Potency [4] | Potency [5]

C=C1C(=O)O[C@@H]2/C=C(/C)[C@@H](OC(C)=O)C/C=C(\C)C[C@@H](OC(=O)/C(=C/CO)CO)[C@@H]12
inactive: Potency [1] | Potency [2] | Potency [3] | Potency [4] | Potency [5]

CNC(=O)COC(=O)N1CCC(CCc2ccc(Cl)cc2)CC1
inactive: Potency [1] | Potency [2] | Potency [3] | Potency [4] | Potency [5]

CC(=O)O[C@H]1CC(C)(C)CC2[C@]13CO[C@@]21CCC2[C@@]4(C)CC[C@H](O[C@@H]5OC[C@H](O[C@@H]6O[C@H](CO)[C@@H](O)[C@H](O)[C@H]6O[C@@H]6OC[C@@H](O)[C@H](O)[C@H]6O)[C@H](O)[C@H]5O[C@@H]5O[C@H](CO)[C@@H](O)[C@H](O)[C@H]5O)[C@@](C)(CO)C4CC[C@@]2(C)[C@]1(C)C[C@H]3O (stereo partly drawn)
inactive: Potency [1] | Potency [2] | outcome [3] inactive [at 11.6 µM] | activity change, negative = thiol reactive [4] 28.4% [at 11.5 µM] | activity, negative = inhibition [5] 2.37% [at 11.6 µM]

CC1CCC(=O)CC(SCC(O)C(=O)O)CCC(=O)O1 (stereo not drawn)
inactive: Potency [1] | Potency [2] | Potency [3] | Potency [4] | Potency [5] | Potency [6]

CC(C)(C)NC(=O)[C@H]1CC[C@H]2[C@@H]3CC[C@H]4NC(=O)CC[C@]4(C)[C@H]3CC[C@]12C
inactive: Potency [1] | Potency [2] | Potency [3] | Potency [4] | Potency [5] | Potency [6]

CC(=O)OC1CC2(C)C(CCC(C)C23Cc2c(O)cc(CO)c(C=O)c2O3)C(C)(C)C1O (stereo not drawn)
inactive: Potency [1] | Potency [2] | Potency [3] | Potency [4] | Potency [5]

COc1cc(C(=O)NC(=S)Nc2cccc(NC(=O)c3ccccc3)c2)cc(OC)c1OC
inactive: Potency [1] | Potency [2] | Potency [3] | Potency [4] | Potency [5] | Potency [6]

CC(C)(C)Oc1ccc(OCC2Cc3ccccc3CN2C(=O)c2cccc3ccccc23)cc1 (stereo not drawn)
inactive: Potency [1] | Potency [2] | Potency [3] | Potency [4] | Potency [5] | Potency [6]

CCN1CCC[C@@H]1CNC(=O)c1ccc2c(c1)NC(=O)c1cccc(C)c1S2
inactive: Potency [1] | Potency [2] | Potency [3] | Potency [4] | Potency [5] | Potency [6]

CC(=O)OC1C(OC(=O)c2ccccc2)C2C(C)(C)CCC(OC(C)=O)C2(C)C23CCC(C)(C2)C(=O)CC13 (stereo not drawn)
inactive: Potency [1] | Potency [2] | Potency [3] | Potency [4] | Potency [5] | Potency [6]

CNC(=O)[C@@H](c1ccccc1)N1CCc2cc(OC)c(OC)cc2[C@@H]1CCc1ccc(C(F)(F)F)cc1
inactive: Potency [1] | Potency [2] | Potency [3] | Potency [4] | Potency [5] | Potency [6]

O=C(/C=C/c1ccccc1O)O[C@@H]1O[C@H](CO)[C@@H](O)[C@H](O)[C@H]1O
inactive: Potency [1] | Potency [2] | Potency [3] | Potency [4] | Potency [5] | Potency [6]
